# Screening results (PubChem)
# Only a selection was taken, and hits are over-represented in it overall.
# hNpr1 antagonist = human Npr1 receptor antagonism; HEK293 hNpr1 GloSensor cGMP, ANP-stimulated luminescence; actives 1.6% (n = 76,000); P16066; Potency, µM (titrated, usually from 46.3 µM), usual class: inhibitors; AID 1347048; note: nearly all actives have a fitted effect of over 60% in size
#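 Compound pre-incubated 30 min at room temperature on GloSensor-loaded HEK293 cells stably carrying hNpr1 and the pGS-40F cGMP biosensor. Stimulation uses hNppA at 0.1 nM final; luminescence is taken at baseline and 20 min post-agonist.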
# GPT2 inh = inhibitors of human GPT2 alanine aminotransferase; Potency, µM (top dose mostly 57.7 µM), actives largely listed as inhibitors; Recombinant GPT2, coupled pyruvate oxidase/HRP Amplex Red fluorescence; Q8TD30; actives 0.25% (n = 100,000); active = well fitted inhibition curve with a large enough effect; inconclusive = small, poorly fitted or top-dose-only effect; note: nearly all actives have a fitted effect of over 60% in size
# Target sequence (Q8TD30 whole entry, looked up): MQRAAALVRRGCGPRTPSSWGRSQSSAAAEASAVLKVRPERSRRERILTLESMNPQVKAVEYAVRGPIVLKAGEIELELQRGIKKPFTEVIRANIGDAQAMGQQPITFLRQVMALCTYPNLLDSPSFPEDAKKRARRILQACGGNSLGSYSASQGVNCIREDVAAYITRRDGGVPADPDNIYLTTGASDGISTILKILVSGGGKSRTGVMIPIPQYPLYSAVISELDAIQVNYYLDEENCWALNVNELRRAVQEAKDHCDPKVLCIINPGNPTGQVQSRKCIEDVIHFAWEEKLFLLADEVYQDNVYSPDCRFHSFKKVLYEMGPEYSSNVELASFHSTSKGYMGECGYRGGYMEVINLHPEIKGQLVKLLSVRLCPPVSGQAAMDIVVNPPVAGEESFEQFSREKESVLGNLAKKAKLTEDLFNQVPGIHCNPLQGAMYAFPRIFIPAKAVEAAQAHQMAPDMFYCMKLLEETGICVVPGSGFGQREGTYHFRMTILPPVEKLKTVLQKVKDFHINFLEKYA
#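 Inhibition is scored from Amplex Red fluorescence generated when pyruvate oxidase and HRP act on pyruvate released by GPT2. Reactions contain 10ng/uL enzyme, 250uM a-KG and 2mM L-alanine and run 30 min at room temperature.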
# NPR1 antag cnf = hNpr1 antagonism, confirmation assay; HEK293 hNpr1 cGMP GloSensor luminescence, ANP-stimulated; actives 76% (n = 1,400); shares compounds with hNpr1 antagonist; Potency, µM (series often up to 57.6 µM), most hits filed as inhibitors; note: nearly all actives have a fitted effect of over 70% in size
# NPR2 antag = hNpr2 antagonism, selectivity versus Npr1. shares compounds with hNpr1 antagonist. HEK293 hNpr2 GloSensor cGMP luminescence, CNP-stimulated. Potency, µM (series often up to 57.6 µM), most hits filed as inhibitors. actives 67% (n = 1,400). AID 1347046; note: nearly all actives have a fitted effect of over 70% in size
# FLuc counter = FLuc enzyme inhibition, Npr1 counter-screen; shares compounds with hNpr1 antagonist; AID 1347047; Potency, µM (doses to about 57.6 µM), usual class: inhibitors; actives 0.7% (n = 1,400); purified FLuc enzyme, luminescence, Km substrate; active = well fitted inhibition curve with a large enough effect; inconclusive = small, poorly fitted or top-dose-only effect
# GloSensor ctrl = counter-screen for Npr1 antagonists: GloSensor control cell line. HEK293 GloSensor cGMP, SNP-stimulated, luminescence. shares compounds with hNpr1 antagonist. actives 69% (n = 1,400). Potency, µM (highest dose often 57.6 µM), hits mostly inhibitors. AID 1347051; note: nearly all actives have a fitted effect of over 70% in size
# Hits are given with their value; n = inactive; u = inconclusive; x = no result given. Unless noted, calls come from the whole dose curve.
SMILES,hNpr1 antagonist,GPT2 inh,NPR1 antag cnf,NPR2 antag,FLuc counter,GloSensor ctrl
CN(CCO)c1ccc(-c2nc(CCCc3ccccc3)no2)cn1,n,n,x,x,x,x
CCOc1ccc(C(=O)N2CCC(Cc3nc(-c4ccc(OC)cc4)no3)CC2)cc1OCC,6.31µM,n,10.9µM,15.3µM,n,9.68µM
O=C(Nc1ccccc1)c1nc2c(o1)CCN(Cc1ccc(O)cc1)CC2,25µM,n,x,x,x,x
CCOc1nccn2c(-c3ccc(CNc4ccc(OC)nc4)cc3)cnc12,n,u,x,x,x,x
CCNC(=O)c1ccc(CC2CCN(C(C)=O)CC2)cc1,n,n,x,x,x,x
O=C(c1ccncc1)N1CCC(CCOc2ccc(F)cc2)C1 (stereo not drawn),n,n,x,x,x,x
CN1C(=O)CO[C@H](c2ccc(NC(=O)c3cccc(C#N)c3)cc2)[C@H]1CO,n,n,x,x,x,x
O=C1N[C@@H]2CCN(C(=O)COc3ccccc3)[C@@H]2C(=O)N1c1ccc(Oc2ccccc2)cc1,n,n,x,x,x,x
COCCCNC(=O)CCCN1C(=O)COc2ccc(C(=O)COc3cc(C)ccc3C)cc21,n,n,x,x,x,x
CCSc1nc(CC(=O)NCc2ccc(S(N)(=O)=O)cc2)cs1,n,n,x,x,x,x
CN(C)C(=O)C1CN(C(=O)Cc2ccccc2Cl)CC12CCOCC2 (stereo not drawn),n,n,x,x,x,x
O=C(Nc1ccc(Cl)cc1)c1nc2c(o1)CCN(Cc1nccs1)CC2,2.2µM,n,x,x,x,x
COCc1nc(-c2ccc(OC3CN(C(=O)NCc4ccccc4)C3)cc2)no1,u,n,x,x,x,x
O=C(Cn1ccn2nc3c(c2c1=O)CCCC3)N1CCc2ccccc21,n,n,x,x,x,x
Cc1ccc(C(C(=O)NCc2cc(=O)[nH]cn2)N(C)C)cc1 (stereo not drawn),n,u,x,x,x,x
CCN1C(=O)C2CC3(CCN(Cc4cccc(OC(F)(F)F)c4)CC3)CN2C1=O (stereo not drawn),n,n,x,x,x,x
COc1ccc(C2=NOC3(CCN([S+](=O)([O-])c4cccc(C(F)(F)F)c4)C3)C2)cc1 (stereo not drawn),16µM,n,u,31µM,n,u
Cc1ccc(-n2ncc3c2CCCC3NC(=O)c2cc(C(C)C)no2)cc1C (stereo not drawn),14µM,n,17µM,17µM,n,12µM
COc1cc(NC(=O)Cn2c(N3CCC(C)CC3)nc(C)cc2=O)cc(OC)c1,6.3µM,n,9.7µM,12µM,n,6.9µM
O=C(NCc1cccc(Cl)c1)[C@@H]1CCCN1c1nccc(Nc2ccccc2Cl)n1,x,n,x,x,x,x
COc1cc(F)ccc1-c1cc(C(=O)NCc2cnn(C)c2)c2c(c1)N(C)CCO2,n,n,x,x,x,x
Cc1cc(CNC(=O)c2ccc3c(c2)n(CC2CC2)c(=O)n3C2CCCCC2)on1,5.6µM,n,14µM,4.8µM,n,n
CCN(CC)C(=O)N1CC(Oc2ccc(-c3nc(C)no3)cc2)C1,16µM,n,24µM,u,n,u
CN(CCNC(=O)c1cccnc1N1CC2CC(C1)[C@H]1CCCC(=O)N1C2)C1CCCCC1 (stereo partly drawn),n,n,x,x,x,x
Cc1ccc(C(=O)N2CCC(Cc3nc(-c4cnccn4)no3)CC2)cc1C,n,n,x,x,x,x
SMILES,hNpr1 antagonist,GPT2 inh,NPR1 antag cnf,NPR2 antag,FLuc counter,GloSensor ctrl
O=C1c2c(nc(COc3ccc4c(c3)OCO4)n2Cc2ccccc2)NCCN1Cc1ccccc1F,u,n,24µM,u,n,u
O=C(NC1CCCc2c1[nH]c1ccc(F)cc21)c1ccncc1 (stereo not drawn),n,u,x,x,x,x
Cc1cc(=O)n(CC(=O)Nc2ccc(Cl)cc2)c(N2CCc3ccccc3C2)n1,n,n,x,x,x,x
c1ccc(-c2noc(-c3cncnc3NC3CCc4ccccc43)n2)cc1 (stereo not drawn),n,n,x,x,x,x
Cc1cc(C)cc(-c2ccc(CN3CCCC(NC(=O)Nc4ccccc4)C3)cc2)c1 (stereo not drawn),x,n,x,x,x,x
COc1cc(OC)cc(C(=O)N2CCC(Cc3nc(-c4cccc(OC)c4)no3)CC2)c1,u,n,x,x,x,x
Cc1ccc(CNC(=O)Nc2cccc(-c3ccc(N4CCOCC4)nn3)c2)cc1,n,n,x,x,x,x
COCc1cc(C[C@@H]2C[C@H](NCc3cccnc3)C2(C)C)no1,n,n,x,x,x,x
Cc1ccccc1[C@H]1C[C@@H](O)[C@@H](O)[C@@H]1NS(=O)(=O)c1ccc(C(F)(F)F)cc1,n,n,x,x,x,x
CCCn1c(C)cnc1CC1CCN(S(C)(=O)=O)CC1,n,n,x,x,x,x
O=C(NCCCN1CCOCC1)c1cccc2c1CCN2C(=O)Nc1ccc(F)cc1,n,n,x,x,x,x
COc1cc(OC)cc(OCc2nc3c(n2Cc2ccccc2)C(=O)N(Cc2ccccc2F)CCN3)c1,n,n,x,x,x,x
Cc1csc(NC(=O)c2nc3c(o2)CCN(Cc2ccccc2)CC3)n1,n,n,x,x,x,x
Cc1n[nH]c(C)c1Cc1ccc(C(=O)N2CCC(CCOc3ccc(F)cc3)C2)o1 (stereo not drawn),16µM,n,24µM,24µM,n,22µM
CC(C)CNC(=O)Nc1cccc(-c2ccc(N3CCC(C)CC3)nn2)c1,7.1µM,n,x,x,x,x
O=C(NCc1cccs1)c1ccc2nc(-c3ccccn3)oc2c1,x,n,x,x,x,x
NC(=O)Cc1c[nH]c2ncc(-c3cccc(F)c3)cc12,n,n,x,x,x,x
Cc1ccc2c(C(=O)NCc3ccc(F)cc3Cl)cc(NC(=O)C(C)C)cc2n1,n,n,x,x,x,x
COc1ccc([S+](=O)([O-])N2CCC3(CC2)OCCN(CC2CC2)C3=O)cc1,u,n,31µM,u,n,31µM
O=c1[nH]c(C2CCCN(Cc3cccc(-c4cccs4)c3)C2)nc2ccc(F)cc12 (stereo not drawn),u,n,x,x,x,x
COc1ccc(C2Cn3nnc(C(=O)N4CCN(C(=O)CCc5ccccc5)CC4)c3CO2)cc1 (stereo not drawn),u,n,24µM,u,n,22µM
COc1cccc(CN(C)Cc2cccc(C(F)(F)F)c2)c1,x,n,x,x,x,x
O=C(Nc1ccccc1F)N1CCCCCC1CN1CCCC1 (stereo not drawn),n,n,x,x,x,x
Cc1csc(NC(=O)c2nc3c(o2)CCN(Cc2cccc(F)c2)CC3)n1,n,n,x,x,x,x
COc1ccc(C2Cn3nnc(-c4noc(Cc5ccccc5OC)n4)c3CO2)cc1 (stereo not drawn),n,n,x,x,x,x
O=C(Nc1cc(F)cc(F)c1)N1CCC(CCNC(=O)C2(c3ccccc3)CC2)CC1,n,n,n,n,n,n
CC(C)c1nc2c(c(-c3ccc(Cl)cc3)n1)CCN(C(=O)c1ccc3c(c1)OCO3)CC2,x,n,x,x,x,x
COc1ccc(CCC(=O)N2CCN(C(=O)c3nnn4c3COC(c3ccccc3)C4)CC2)cc1 (stereo not drawn),n,n,x,x,x,x
Cn1cccc1C(=O)N1CC(F)(F)C[C@H]1c1nnc(C2CC2)o1,n,n,x,x,x,x
